According to the supplement of paper PMC10849652:
Targets with a hit are over-represented here; the source holds about 8,800 in all. About 0.5% of all pairs of compound and target were hits.

Tests used:
Experiment in all cases: log2 fold change, soluble protein after heating vs DMSO (PISA); higher = thermal stabilisation; K562 lysate, 10 uM; active = over 0.2 and 3.5 SD of the protein, either way, in both replicates (recomputed)
[1] = compound: C1=CC=C(C=C1)[C@H](COC2=CC3=C(C=C2)NC(=O)N3)NC(=O)C4=CC=CN(C4=O)CC5=CC(=C(C=C5)F)F
How it was run: (§1)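 Pellets of K562 cells were dounce-homogenised in PBS pH 7.4 with 1 mM MgCl2, and the crude extract was held at 1 mg/mL protein for a 30 min treatment with 10 μM compound. Aliquots were heated for 3 min over 48°C-58°C and pooled before NP-40 was added to 0.5% at 4°C. The supernatant from 21,000xg for 90 min was quantified by TMTpro 16plex LC-MS/MS with channel sums equalised. Values are reported from duplicates as log-two fold change in thermal stability relative to solvent controls.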

[2] = compound: CC1=C(SC2=C1C(=N[C@H](C3=NN=C(N32)C)CC(=O)N)C4=CC=C(C=C4)Cl)C
How it was run: as §1

[3] = compound: CC1=C2C(=CC=C1)N=C(N(C2=O)C3=CC=CC=C3C)CN4C=NC5=C(N=CN=C54)N
How it was run: as §1

[4] = compound: Cc1sc2c(c1C)C(c1ccc(Cl)cc1)=N[C@@H](CC(=O)OC(C)(C)C)c1nnc(C)n1-2
How it was run: as §1

[5] = compound: c1ccc([C@@H]2C[C@H]2NC2CCNCC2)cc1
How it was run: as §1

Measured: log2 fold change

AGPS (UniProt O00116)
Sequence of UniProt O00116 (O00116 whole entry, looked up): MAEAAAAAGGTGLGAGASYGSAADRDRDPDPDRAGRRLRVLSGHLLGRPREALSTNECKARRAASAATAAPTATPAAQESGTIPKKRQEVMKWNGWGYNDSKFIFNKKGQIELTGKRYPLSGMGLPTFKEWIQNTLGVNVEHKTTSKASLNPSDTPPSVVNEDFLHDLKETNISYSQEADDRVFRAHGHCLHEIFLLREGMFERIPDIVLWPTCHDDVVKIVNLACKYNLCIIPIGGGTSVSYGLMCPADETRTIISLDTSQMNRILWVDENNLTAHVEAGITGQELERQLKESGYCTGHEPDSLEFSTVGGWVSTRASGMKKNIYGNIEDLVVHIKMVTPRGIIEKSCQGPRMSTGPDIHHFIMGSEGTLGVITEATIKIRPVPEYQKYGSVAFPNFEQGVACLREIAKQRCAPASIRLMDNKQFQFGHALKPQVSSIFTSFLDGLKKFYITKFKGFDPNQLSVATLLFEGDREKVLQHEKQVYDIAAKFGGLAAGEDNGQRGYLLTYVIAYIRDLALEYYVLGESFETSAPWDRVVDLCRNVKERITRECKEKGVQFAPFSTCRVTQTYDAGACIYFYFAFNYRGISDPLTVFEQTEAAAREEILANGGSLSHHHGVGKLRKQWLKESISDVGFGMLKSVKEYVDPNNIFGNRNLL
inactive: [1] -0.103 | [2] 0.016 | [3] 0.035 | [4] 0.019 | [5] -0.006

AIP (UniProt O00170)
Sequence of UniProt O00170 (O00170 whole entry, looked up): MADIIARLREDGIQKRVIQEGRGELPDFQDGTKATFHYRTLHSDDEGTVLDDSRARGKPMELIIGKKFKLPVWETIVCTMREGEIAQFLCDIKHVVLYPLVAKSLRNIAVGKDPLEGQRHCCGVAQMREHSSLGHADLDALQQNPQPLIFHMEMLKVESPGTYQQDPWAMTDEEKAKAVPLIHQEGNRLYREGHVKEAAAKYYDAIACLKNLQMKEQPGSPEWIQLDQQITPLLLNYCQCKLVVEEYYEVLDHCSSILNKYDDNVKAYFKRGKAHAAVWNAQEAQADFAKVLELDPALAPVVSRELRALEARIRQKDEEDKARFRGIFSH
inactive: [1] 0.012 | [2] -0.023 | [3] -0.006 | [4] 0.025 | [5] 0.125

ASNS (UniProt P08243)
Sequence of UniProt P08243 (P08243 whole entry, looked up): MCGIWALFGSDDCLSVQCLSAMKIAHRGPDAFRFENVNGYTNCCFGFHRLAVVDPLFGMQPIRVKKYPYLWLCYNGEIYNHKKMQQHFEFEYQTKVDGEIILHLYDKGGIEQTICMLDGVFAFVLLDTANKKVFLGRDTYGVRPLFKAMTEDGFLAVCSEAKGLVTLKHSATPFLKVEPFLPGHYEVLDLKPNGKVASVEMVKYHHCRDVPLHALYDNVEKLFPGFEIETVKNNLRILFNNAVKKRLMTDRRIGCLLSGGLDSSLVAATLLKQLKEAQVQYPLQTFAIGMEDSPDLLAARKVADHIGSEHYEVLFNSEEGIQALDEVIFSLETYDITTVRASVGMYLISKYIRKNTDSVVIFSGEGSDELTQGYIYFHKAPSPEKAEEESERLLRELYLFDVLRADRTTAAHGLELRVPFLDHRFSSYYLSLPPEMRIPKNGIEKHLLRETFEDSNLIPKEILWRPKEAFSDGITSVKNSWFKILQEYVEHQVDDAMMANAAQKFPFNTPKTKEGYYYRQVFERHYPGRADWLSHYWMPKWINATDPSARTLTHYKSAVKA
inactive: [1] 0.006 | [2] 0.021 | [3] 0.027 | [4] 0.057 | [5] 0.033

ARAP1 (UniProt Q96P48)
inactive: [1] 0.022 | [2] -0.008 | [3] 0.048 | [4] 0.013 | [5] -0.015

AP1G2 (UniProt O75843)
Sequence of UniProt O75843 (O75843 whole entry, looked up): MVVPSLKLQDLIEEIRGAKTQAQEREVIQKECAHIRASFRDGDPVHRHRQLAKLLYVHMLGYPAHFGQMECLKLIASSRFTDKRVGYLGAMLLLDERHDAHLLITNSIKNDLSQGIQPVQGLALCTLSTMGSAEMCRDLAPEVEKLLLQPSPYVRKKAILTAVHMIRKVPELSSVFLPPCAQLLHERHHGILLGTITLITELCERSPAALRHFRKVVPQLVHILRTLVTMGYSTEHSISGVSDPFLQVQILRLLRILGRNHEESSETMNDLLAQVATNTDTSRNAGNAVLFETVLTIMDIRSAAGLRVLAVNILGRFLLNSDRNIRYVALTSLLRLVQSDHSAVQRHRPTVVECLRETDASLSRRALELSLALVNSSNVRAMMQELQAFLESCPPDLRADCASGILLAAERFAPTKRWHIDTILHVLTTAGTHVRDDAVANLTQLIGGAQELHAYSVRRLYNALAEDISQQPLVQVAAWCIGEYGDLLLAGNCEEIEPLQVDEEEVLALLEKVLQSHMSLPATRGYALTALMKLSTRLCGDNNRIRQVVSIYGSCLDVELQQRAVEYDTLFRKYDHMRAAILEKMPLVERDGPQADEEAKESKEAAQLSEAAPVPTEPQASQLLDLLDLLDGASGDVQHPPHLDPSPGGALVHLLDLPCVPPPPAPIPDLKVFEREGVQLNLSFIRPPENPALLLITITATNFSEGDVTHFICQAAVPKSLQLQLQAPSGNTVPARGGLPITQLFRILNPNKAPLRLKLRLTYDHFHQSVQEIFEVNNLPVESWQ
inactive: [1] 0.082 | [2] -0.09 | [3] 0.016 | [4] 0.028 | [5] -0.099

ARL15 (UniProt Q9NXU5)
Sequence of UniProt Q9NXU5 (Q9NXU5 whole entry, looked up): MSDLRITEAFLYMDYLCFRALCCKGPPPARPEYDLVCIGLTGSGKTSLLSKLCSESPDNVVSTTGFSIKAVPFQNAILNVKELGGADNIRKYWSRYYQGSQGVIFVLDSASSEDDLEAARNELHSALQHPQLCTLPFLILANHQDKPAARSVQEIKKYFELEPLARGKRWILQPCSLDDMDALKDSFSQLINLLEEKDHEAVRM
inactive: [1] 0.02 | [2] -0.005 | [3] 0.018 | [4] -0.009 | [5] 0.269

ASPH (UniProt Q12797)
Sequence of UniProt Q12797 (Q12797 whole entry, looked up): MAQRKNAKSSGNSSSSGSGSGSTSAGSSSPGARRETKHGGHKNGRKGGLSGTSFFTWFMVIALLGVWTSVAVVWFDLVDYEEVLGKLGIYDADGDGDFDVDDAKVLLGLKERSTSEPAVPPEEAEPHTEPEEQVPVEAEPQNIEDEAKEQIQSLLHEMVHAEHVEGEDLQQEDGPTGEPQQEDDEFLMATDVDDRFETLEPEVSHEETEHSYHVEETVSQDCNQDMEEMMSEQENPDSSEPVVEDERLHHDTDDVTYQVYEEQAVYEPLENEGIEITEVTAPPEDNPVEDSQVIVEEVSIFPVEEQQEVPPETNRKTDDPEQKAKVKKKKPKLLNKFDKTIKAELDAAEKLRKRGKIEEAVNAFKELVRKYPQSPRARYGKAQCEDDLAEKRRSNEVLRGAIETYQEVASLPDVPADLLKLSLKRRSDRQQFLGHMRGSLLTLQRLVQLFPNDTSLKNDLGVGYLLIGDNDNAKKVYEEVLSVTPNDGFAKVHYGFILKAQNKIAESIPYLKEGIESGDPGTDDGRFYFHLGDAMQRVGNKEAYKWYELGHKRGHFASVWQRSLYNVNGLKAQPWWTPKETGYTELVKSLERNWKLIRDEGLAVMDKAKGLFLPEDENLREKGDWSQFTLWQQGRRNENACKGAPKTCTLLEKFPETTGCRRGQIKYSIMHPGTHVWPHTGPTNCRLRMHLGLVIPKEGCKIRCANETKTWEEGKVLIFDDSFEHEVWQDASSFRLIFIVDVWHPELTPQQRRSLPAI
inactive: [1] 0.006 | [2] 0.028 | [3] 0 | [4] -0.045 | [5] 0.026

ALDH5A1 isoform 2 (UniProt P51649)
Sequence of UniProt P51649 (P51649 whole entry, looked up): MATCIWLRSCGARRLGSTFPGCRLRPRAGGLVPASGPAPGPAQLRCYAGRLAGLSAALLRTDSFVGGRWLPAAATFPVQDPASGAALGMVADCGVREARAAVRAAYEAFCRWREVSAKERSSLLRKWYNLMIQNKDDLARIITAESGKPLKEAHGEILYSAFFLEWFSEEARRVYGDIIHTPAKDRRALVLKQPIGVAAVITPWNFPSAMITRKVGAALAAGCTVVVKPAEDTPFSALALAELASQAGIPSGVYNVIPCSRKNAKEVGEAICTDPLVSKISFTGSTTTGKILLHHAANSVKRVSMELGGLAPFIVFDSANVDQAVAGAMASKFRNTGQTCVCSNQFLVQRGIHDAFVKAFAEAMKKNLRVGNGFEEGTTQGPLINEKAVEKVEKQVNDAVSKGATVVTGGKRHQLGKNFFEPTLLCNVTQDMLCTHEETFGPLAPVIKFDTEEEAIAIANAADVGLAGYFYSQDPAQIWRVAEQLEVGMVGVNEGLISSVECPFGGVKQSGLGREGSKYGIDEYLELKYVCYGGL
inactive: [1] -0.029 | [2] -0.018 | [3] -0.017 | [4] 0.004 | [5] 0.075

ACAA1 (UniProt P09110)
Sequence of UniProt P09110 (P09110 whole entry, looked up): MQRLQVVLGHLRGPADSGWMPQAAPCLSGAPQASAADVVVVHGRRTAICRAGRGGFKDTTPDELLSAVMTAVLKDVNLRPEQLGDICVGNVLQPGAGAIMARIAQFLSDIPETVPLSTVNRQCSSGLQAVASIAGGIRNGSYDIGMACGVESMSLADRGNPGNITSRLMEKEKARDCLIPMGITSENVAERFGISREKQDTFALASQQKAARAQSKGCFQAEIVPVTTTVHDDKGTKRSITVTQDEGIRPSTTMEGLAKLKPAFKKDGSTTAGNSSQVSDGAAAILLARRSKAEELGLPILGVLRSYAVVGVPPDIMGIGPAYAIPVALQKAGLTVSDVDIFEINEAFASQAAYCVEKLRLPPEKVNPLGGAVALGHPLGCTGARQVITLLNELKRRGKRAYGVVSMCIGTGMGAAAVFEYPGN
inactive: [1] -0.004 | [2] 0.007 | [3] -0.005 | [4] 0.046 | [5] -0.003
